# Experimental data published in PubChem BioAssay (NCI).
# Several values for one entry are separate records, joined by “and”; a condition that tells them apart may be missing. Equal entries are not always repeated. Compounds without any hit were thinned out: in the full panel of roughly 83,000, 20% have a hit.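 A percent growth of 40 corresponds to 60% growth inhibition; 0 means no net growth; -100 means all cells died. Active threshold: below 10.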 Activity calls are given as the source filed them. Where a SMILES comes first, the peptide text is derived from it. [ ]: non-standard residue; d: D form. ξ: configuration not given here. ξV = CC(C)C(N)C(=O)O
# What was measured:
# Experiment in all cases: NCI-60 one-dose screen, 48 h (100 = growth as untreated, 0 = no growth, -100 = all killed)
# T-47D breast = details: 10 µM
# BT-549 breast = details: 10 µM
# MDA-MB-435 melanoma = details: 10 µM
# SW-620 colon = details: 10 µM
# HCT-116 colon = details: 10 µM
# HCC-2998 colon = details: 10 µM
# MCF7 breast = test system: MCF7 breast
# KM12 colon = details: 10 µM
SMILES,growth (T-47D breast),growth (BT-549 breast),growth (MDA-MB-435 melanoma),growth (SW-620 colon),growth (HCT-116 colon),growth (HCC-2998 colon),growth (MCF7 breast; 10 µM),growth (KM12 colon),growth (MCF7 breast; 50 µM)
CC1=CC(C)=Nc2ccc(Cl)cc2N1,102% (inactive),108% (inactive),107% (inactive),98.8% (inactive),100% (inactive),103% (inactive),–,–,–
O=C(/C=C/c1cccnc1)c1ccccc1,86.5% (inactive),103% (inactive),80.2% (inactive),23% (inactive),21.1% (inactive),86% (inactive),–,–,–
Cc1cc(NS(=O)(=O)c2ccc(N=Nc3cc(N=Nc4ccc(S(=O)(=O)Nc5cc(C)nc(C)n5)cc4)c4c(NC(=O)C(Cl)Cl)cccc4c3OC(=O)C(Cl)Cl)cc2)nc(C)n1 (tested in a mixture with another compound),101% (inactive) and 87.1% (inactive),111% (inactive) and 99.7% (inactive),101% (inactive) and 111% (inactive),–,105% (inactive) and 95.2% (inactive),107% (inactive) and 111% (inactive),94.4% (inactive) and 78% (inactive),–,–
Oc1ccc(N=Nc2ccccn2)c(O)c1,37.3% (inactive),36.6% (inactive),32.5% (inactive),–,18.7% (inactive),30% (inactive),14.5% (inactive),–,–
NNc1ccc2ccccc2c1,70.2% (inactive) and 98.5% (inactive),96.4% (inactive),98.8% (inactive) and 103% (inactive),–,102% (inactive) and 90.2% (inactive),98% (inactive),–,–,–
Cc1nc(N=C(N)N)nc2ccc3ccccc3c12,-10.6% (active),13.7% (inactive),-4.72% (active),9.65% (active),5.64% (active),13.3% (inactive),-18.1% (active),-9.2% (active),–
Nc1ccc2cc3ccc(N)cc3nc2c1,102% (inactive) and 2.81% (active),95.9% (inactive) and 69.1% (inactive),103% (inactive) and 23.4% (inactive),–,109% (inactive) and 3.02% (active),110% (inactive) and 16.7% (inactive),–,–,–
Nc1nc(=S)c2ncn(C3OC(CO)C(O)C3O)c2[nH]1 (configuration not stated),121% (inactive) and 35.2% (inactive),126% (inactive) and -1.38% (active),109% (inactive) and 17.7% (inactive),107% (inactive) and 35.9% (inactive),107% (inactive) and 17.3% (inactive),109% (inactive) and 23% (inactive),–,104% (inactive) and 19.8% (inactive),–
CCCCCCCCCCCCSC(=NC)NC,-7.65% (active) and 49.6% (inactive),45.3% (inactive) and 86.4% (inactive),-15.7% (active) and 43.4% (inactive),–,1.94% (active) and 47.4% (inactive),-54.8% (active) and -34.7% (active),-9.44% (active) and 22.6% (inactive),–,–
COC1OCC(O)C(O)C1O (configuration not stated),105% (inactive),105% (inactive),100% (inactive),99.3% (inactive),102% (inactive),107% (inactive),–,103% (inactive),–
N=S(c1ccccc1[N+](=O)[O-])c1ccccc1[N+](=O)[O-],-2.34% (active),84.7% (inactive),62.1% (inactive),–,5.85% (active),90.4% (inactive),–,–,–
CC(C)C(NC(=O)CN)C(=O)O (configuration not stated) (H-Gly-[ξV]-OH),102% (inactive),83.4% (inactive) and 116% (inactive),104% (inactive) and 101% (inactive),117% (inactive) and 101% (inactive),96.9% (inactive) and 107% (inactive),103% (inactive) and 106% (inactive),106% (inactive) and 101% (inactive),–,–
COc1cccc2c1C(=O)c1c(O)c3c(c(O)c1C2=O)C[C@@](O)(C(C)=O)C[C@@H]3OC1CC(N)C(O)C(C)O1 (some centres not stated),-16.3% (active),-70.9% (active),-87.2% (active),-3.91% (active),-37.5% (active),-86% (active),-9.83% (active),–,-90.1% (active) and -89.5% (active)
